NFkB transloc pot: enhancers of NFkB p65 translocation in HUVEC – imaging, IL-1B stimulus, high-content imaging, primary screen | HUVEC IL-1B NFkB p65 nuclear translocation imaging | activation, % at 2 µM | hit rate 0.3% among 94,000 | AID 819, 2007;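 active = activation above 40%, about the mean plus 3 SD, also judged a hit on visual image review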;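 also: percent activation is computed from the nuclear over cytoplasmic p65 intensity ratio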
IL1B cytotox: cytotoxicity in IL-1B stimulated HUVEC, primary screen, cytotoxicity control for IL-1B NFkB translocation project, imaging, Hoechst nuclear count, IL-1B stimulus; hit rate 0.41% among 94,000; cell count reduction, % at 2 µM; HUVEC cell count loss;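 active = cell count reduction more than 3 SD above the screen-wide mean, cut at about 70% in these data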;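 also: normalized per plate to untreated control cells as the no-loss baseline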
NFkB transloc inh: inhibitors of IL-1B driven NFkB p65 nuclear import, primary screen, imaging, HUVEC, IL-1B stimulus, high-content imaging | HUVEC IL-1B NFkB p65 nuclear translocation imaging | inhibition, % at 2 µM | hit rate 0.43% among 94,000 | AID 796, 2007;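 active = inhibition above about 30% together with a positive call from visual inspection of the well image, limit read from the data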;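 also: nuclear over cytoplasmic p65 intensity ratio measured by imaging; 0% = IL-1B stimulated DMSO wells and 100% = unstimulated DMSO wells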
Measles CPE: compounds protecting cells from measles virus cytopathic effect, primary screen, measles RdRp inhibitor project, single point, MLSMR library, absorbance; Measles virus-infected cells, CPE protection; protection (pct of control), % at 4 µM; hit rate 1.5% among 140,000; in the data active = protection mostly above about 24%, no sharp cut-off; inactive = mostly below about 26%
Starred values were filed as active, the others as inactive. An excerpt weighted towards active compounds, which were near 2.1% of everything screened.

How did CCOc1ccc2nc(NC(=O)c3cnc(C)cn3)sc2c1 do in these assays?
NFkB transloc pot: -39; IL1B cytotox: -126; NFkB transloc inh: 39*; Measles CPE: 8

Results for Cc1nn(C)cc1C=NCCOCc1ccccc1 ?
NFkB transloc pot: -1; IL1B cytotox: -4; NFkB transloc inh: 1; Measles CPE: 11

Results for O=C(c1cn[nH]c1)c1cc(F)ccc1O ?
NFkB transloc pot: -2; IL1B cytotox: -47; NFkB transloc inh: 2; Measles CPE: 42*

How did O=C(O)CCC(=O)NNC(=O)c1cccc(Br)c1 do in these assays?
Measles CPE: 59*

Results for C=CCn1c(C)c(C(C)=O)c(N2CCN(c3ccccc3)CC2)nc1=S ?
NFkB transloc pot: 0; IL1B cytotox: -17; NFkB transloc inh: 0; Measles CPE: 3

Results for CCN1CCN(C(=O)C2(NC(=O)Nc3ccccc3Cl)CCCCC2)CC1 ?
NFkB transloc pot: 4; IL1B cytotox: -41; NFkB transloc inh: -4; Measles CPE: 49*

Results for Cc1ccc(S(=O)(=O)NCCNC(=O)N2CCOCC2)cc1 ?
NFkB transloc pot: 23; IL1B cytotox: 2; NFkB transloc inh: -23; Measles CPE: 3

Results for Cc1nn(C(=O)C(C)N2C(=O)c3ccccc3C2=O)c(C)c1Br (stereo not given) ?
NFkB transloc pot: -1; IL1B cytotox: 23; NFkB transloc inh: 1; Measles CPE: 13

How did CNC(=O)c1ccc(OCc2ccccc2)c(OC)c1 do in these assays?
NFkB transloc pot: -6; IL1B cytotox: 37; NFkB transloc inh: 6; Measles CPE: 76*

How did CCN(C(=O)CN1CCN(S(=O)(=O)c2cc(Cl)ccc2Cl)CC1)c1c(N)n(Cc2ccccc2)c(=O)[nH]c1=O do in these assays?
Measles CPE: 30*

Results for Cc1cccc(C)c1NC(=S)N/N=C/c1ccc(OCCC(C)C)cc1 ?
NFkB transloc pot: 2; IL1B cytotox: 13; NFkB transloc inh: -2; Measles CPE: 12

How did CC1CCCCN1C(=O)Cn1c(=O)n(CCC(=O)NCc2ccco2)c(=O)c2sccc21 (stereo not given) do in these assays?
NFkB transloc pot: 9; IL1B cytotox: -6; NFkB transloc inh: -9; Measles CPE: 11

What do the screens show for `Cc1nc(-c2c(C(F)(F)F)noc2-c2ccc(O)cc2O)cs1`?
NFkB transloc pot: 0; IL1B cytotox: 5; NFkB transloc inh: 0; Measles CPE: 4

Results for COc1ccc(NS(=O)(=O)/C=C/c2ccccc2)cc1 ?
Measles CPE: 2

Results for COc1ccc(CC(=O)N2CCN(c3ccc(C4=NNC(=O)CC4C)cc3)CC2)cc1 (stereo not given) ?
NFkB transloc pot: 1; IL1B cytotox: -43; NFkB transloc inh: -1; Measles CPE: 2

Results for CC1CCCN(c2nc3c(c(=O)[nH]c(=O)n3C)n2CCCc2ccccc2)C1 (stereo not given) ?
Measles CPE: 42*

What do the screens show for `CCN1CCN(S(=O)(=O)c2cc(OC)c(Cl)cc2OC)CC1`?
NFkB transloc pot: 8; IL1B cytotox: -2; NFkB transloc inh: -8; Measles CPE: 5

How did COc1cnc(NS(=O)(=O)c2ccc(N)cc2)nc1 do in these assays?
Measles CPE: 14

What do the screens show for `CSc1ccc(/C=N/n2c(C)cc(C)cc2=O)cc1`?
NFkB transloc pot: -12; IL1B cytotox: 6; NFkB transloc inh: 12; Measles CPE: 10

What do the screens show for `Cc1noc(C)c1C(=O)NCc1cccs1`?
NFkB transloc pot: 2; IL1B cytotox: 11; NFkB transloc inh: -2; Measles CPE: 44*

How did CC12CCC(C(=O)N3CCN(C(c4ccccc4)c4ccccc4)CC3)(OC1=O)C2(C)C (stereo not given) do in these assays?
NFkB transloc pot: 22; IL1B cytotox: -4; NFkB transloc inh: -22; Measles CPE: 34*

How did O=C(COc1c(Cl)cc(Cl)cc1Cl)c1ccc(Cl)cc1 do in these assays?
Measles CPE: 7

Results for CC1(C)CC(CC(=O)Nc2ccc([N+](=O)[O-])cc2)C(=O)O1 (stereo not given) ?
NFkB transloc pot: 5; IL1B cytotox: -9; NFkB transloc inh: -5; Measles CPE: 35*

How did CCc1ccc(/C=C2/C(=O)N(c3ccccc3)C(=S)N2CC(=O)OC)s1 do in these assays?
Measles CPE: 16

How did [O-]/[N+](=C\c1ccc(F)cc1)c1ccccc1 do in these assays?
NFkB transloc pot: -12; IL1B cytotox: 4; NFkB transloc inh: 12; Measles CPE: 15

How did O=C(CN1C(=O)CSC1=O)Nc1ccc(C(=O)O)cc1 do in these assays?
NFkB transloc pot: 10; IL1B cytotox: -7; NFkB transloc inh: -10; Measles CPE: 102*

What do the screens show for `CCOC(=O)C1=C(C)Nc2nnnn2C1c1ccccc1Cl` (stereo not given)?
NFkB transloc pot: 46*; IL1B cytotox: -31; NFkB transloc inh: -46; Measles CPE: 5

Results for O=C1NC(c2ccccc2)=NC1(NS(=O)(=O)c1ccccc1)C(F)(F)F (stereo not given) ?
NFkB transloc pot: -5; IL1B cytotox: -3; NFkB transloc inh: -5; Measles CPE: 41*

Results for Cc1cc(C)nc(SCC(=O)N/N=C/c2cccc([N+](=O)[O-])c2)n1 ?
Measles CPE: 49*

What do the screens show for `O=C(NCCCNCc1ccccc1)c1ccncc1`?
NFkB transloc pot: -3; IL1B cytotox: -2; NFkB transloc inh: 3; Measles CPE: 40*

What do the screens show for `COCCn1c(SC(C)C(=O)Nc2ncc(Cl)cc2Cl)nc2ccccc21` (stereo not given)?
NFkB transloc pot: 4; IL1B cytotox: 2; NFkB transloc inh: -4; Measles CPE: 53*

How did Cc1nn(-c2ncc(C(F)(F)F)cc2Cl)c(=O)n1-c1ccccc1Cl do in these assays?
NFkB transloc pot: -31; IL1B cytotox: 19; NFkB transloc inh: 31*; Measles CPE: 15

Results for Cc1cc(C)c(S(=O)(=O)N2CCN(c3ccc([N+](=O)[O-])c(-n4nc(C)cc4C)c3)CC2)c(C)c1 ?
NFkB transloc pot: 7; IL1B cytotox: -11; NFkB transloc inh: -10; Measles CPE: 2

Results for O=C(c1ccccc1C(=O)N1CCN(c2ccccc2)CC1)N1CCN(c2ccccc2)CC1 ?
NFkB transloc pot: 30; IL1B cytotox: -31; NFkB transloc inh: -30; Measles CPE: 17

Results for COCCN(C(=O)Cc1cccs1)C(C(=O)NCc1ccc(OC)cc1)c1ccc(OC)cc1 (stereo not given) ?
Measles CPE: 40*

Results for CN(C)CCCOC(=O)c1cc2ccccc2o1 ?
NFkB transloc pot: 9; IL1B cytotox: 18; NFkB transloc inh: -9; Measles CPE: 5

How did COc1ccc(C(NC(=O)CNC(C)=O)C(=O)Nc2ccc(C(C)C)cc2)cc1 (stereo not given) do in these assays?
NFkB transloc pot: 4; IL1B cytotox: 22; NFkB transloc inh: -4; Measles CPE: 43*

How did COC(=O)c1cn(C(=O)OC)c2ccccc12 do in these assays?
NFkB transloc pot: 17; IL1B cytotox: -52; NFkB transloc inh: -17; Measles CPE: 49*

What do the screens show for `O=C(Nc1ccccc1)C1CCN(c2nccs2)CC1`?
NFkB transloc pot: 0; IL1B cytotox: -26; NFkB transloc inh: 0; Measles CPE: 18

How did CCC(=O)Nc1cc(ON=C(C)C)cc([N+](=O)[O-])c1 do in these assays?
Measles CPE: 96*
